# Test results from ChEMBL document CHEMBL3988442, “University of Dundee, Small-Polar-MMV Screening Library” (2021).
# The campaign covered roughly 48,000 compounds. About 13,000 (27%) showed an effect of 50% or more. This is one part of the list.
# System: Wolbachia pipientis
# Test: Anti-Wolbachia Cell-Based Screen
# Assay type: functional
# Design: scale not given: in the data most compounds retested in dose-response had high values
# Conditions: 5 µM
row,Compound,Percent Effect
1,COc1cc(C(C)=O)ccc1OCC(=O)N(Cc1ccsc1)C1CC1,-7.993%
2,Cc1ccc(NS(=O)(=O)c2cnn(-c3ccccc3)c2)c(C(=O)O)c1,131.3%
3,Cc1noc(C(C)C)c1C(=O)NCc1cc(F)cc(F)c1,-8.359%
4,CC(=O)N1CCC(c2nccnc2Nc2ncc(C)s2)CC1,69.11%
5,CCC(CO)N(Cc1ccsc1)Cc1ccccc1C(=O)O (configuration not stated),6.266%
6,CC(C)N(CC(N)=O)Cc1cccc(Br)c1,-7.902%
7,CCc1nccn1CCC(=O)N1CCCC1c1cncc(NC)n1 (configuration not stated),72.9%
8,Cc1cccc(CO[C@@H]2C[C@H]3CN(C(=O)c4cnccn4)CCN3C2)n1,-10.31%
9,O=C1NC2(CCN(C(=O)c3ccc(Cl)cn3)CC2)CC1c1ccccc1 (configuration not stated),-25.51%
10,O=C(NCCCc1nnc2ccccn12)c1ccccc1C1CCNC1 (configuration not stated),3.583%
11,CC(C)NC(=O)N1CCC2(CC(=O)N(c3cccc(C#N)c3)C2)C1 (configuration not stated),-3.038%
12,c1cc(CN2CCc3cncnc3C2)c2c(c1)OCCO2,51.63%
13,O=C(O)c1ccnc(-c2ccnc(COc3cccc(F)c3)n2)c1,-102.4%
14,CS(=O)(=O)N1CCCCC12CCN(c1nncs1)CC2,-20.36%
15,NS(=O)(=O)c1cnc(NCC2(c3ccccc3)CCC2)s1,-8.019%
16,CN1CCC(O)(CNCc2ccc(F)c(C(F)(F)F)c2)CC1,-14.25%
17,CN(CC(=O)N1CCC(Cc2cccc(C(N)=O)c2)C1)C1CCCC1 (configuration not stated),-18.46%
18,Cc1ccc(Cn2cc(C)c(N)n2)cc1,101.5%
19,O=C(Nc1cccn(CC(F)(F)F)c1=O)c1ccc(F)cc1,7.272%
20,Cc1ccsc1C(=O)Nc1cc(Br)c(=O)n(C)c1,-6.468%
21,O=C(C1COc2ccccc2C1)N(CCO)Cc1ccccc1 (configuration not stated),3.539%
22,Brc1ccc(C2(CNCc3cc[nH]c3)CCOCC2)cc1,10.2%

row,Compound,Percent Effect
1,Cc1cc(C)n(-c2cc(N3CCN(C(=O)C(C)(C)C)CC3)nc(C)n2)n1,-2.343%
2,CC(C)CCC(=O)N1CCN(C(=O)c2ccc3nccn3c2)CC1,-6.791%
3,CCCc1noc(CNc2ccc(C(=O)N3CCCC3)cc2C)n1,101%
4,Cc1noc([C@@H]2C[C@H]3CN(CC4CCOCC4)C[C@H]3O2)n1.O=C(O)C(F)(F)F,45.83%
5,COc1ccccc1OCCN1CCCC(c2noc(C3CC3)n2)C1 (configuration not stated),-3.612%
6,Cc1c(Br)cc2c(c1C)OCC(N(C)C)C2=O (configuration not stated),95.66%
7,O=C(O)C(F)(F)F.c1coc(CN2CCO[C@H]3[C@H](OCC4CCCC4)CC[C@@H]32)c1,101%
8,CCn1c(C)cc(C(=O)N2CCCC(n3ccnc3C)C2)c1C (configuration not stated),101.9%
9,COCCOC1CCN(C(=O)NCc2cc(C)oc2C)CC1,6.618%
10,CCSCCC(C)N(C)C(=O)c1cc(C)no1 (configuration not stated),-5.306%
11,Cc1nccc([C@@H]2C[C@@H]3CCN(S(=O)(=O)C4CC4)C[C@H]3O2)n1,103.3%
12,O=C(Cc1ccc2c(c1)CCO2)N1CCCC1Cn1cccn1 (configuration not stated),102%
13,CN(C)S(=O)(=O)N1C[C@@H](OCc2ccccn2)[C@H]2OCCC[C@H]21,-8.506%
14,C=C(C)COc1ccccc1CNC(CC)c1ccnn1C (configuration not stated),-26.14%
15,CCC1=N[C@@]2(CC[C@@H]3CN(Cc4ccccc4F)C[C@@H]32)C(=O)N1.O=C(O)C(F)(F)F,-10.48%
16,COCCn1ccc(=O)c(OCC(=O)Nc2ccccc2)c1C,9.271%
17,CC(Cc1ccco1)NC(=O)CSc1nnc[nH]1 (configuration not stated),-0.3206%
18,CCC(=O)N1CCC2(CC1)CN(C(C)=O)c1ccc(C)cc12,1.312%
19,Cc1cc(-c2cncnc2)ccc1OCC(N)=O,-32.33%
20,CCc1cccc2cc(CN)c(=O)[nH]c12,94.88%
21,CC(C)C(=O)N1CCC12CCCN(C(=O)c1ccccc1)C2 (configuration not stated),-15.79%
22,COc1cc(C)sc1C(=O)N1CCC(Nc2cccnc2)CC1,-10.68%

row,Compound,Percent Effect
1,CCn1cc(S(=O)(=O)N2CCC(C3CCCCN(C)C3=O)CC2)c(C)n1 (configuration not stated),91.1%
2,COCCS(=O)(=O)Nc1ccc(-n2nccc2C(F)(F)F)cc1,0.6513%
3,CN(CCc1ccccn1)C(=O)c1cnn(-c2ccccc2F)c1N,110.9%
4,Cc1nc2c(c(NC(C)C)n1)CCN(C(=O)c1cc[nH]n1)CC2.O=C(O)C(F)(F)F,-4.947%
5,CCC[C@H]1CN(Cc2ccc(N(C)C)nc2)C[C@@H]1NC(=O)CCOC,-4.276%
6,Cc1ccc(-c2ccc(C(=O)NCCS(N)(=O)=O)c(F)c2)cc1,17.06%
7,CCC[C@H]1CN(S(=O)(=O)c2ccc(Cl)cc2)C[C@@H]1NC(C)=O,12.77%
8,COCc1ccccc1C(=O)NS(=O)(=O)c1ccc2c(c1)CCC(=O)N2,-32.38%
9,O=C(NCc1cccnc1)Nc1ccn(CC(F)F)n1,-3.627%
10,Cc1cc(C)n(CC(=O)N2CCC(NS(C)(=O)=O)CC2)n1,-12.4%
11,Cc1ccc(-c2ccc(C3CNCCO3)nc2)cc1.Cl (configuration not stated),114.4%
12,COc1ccc(CN2CCn3cc(CNC(=O)C4CCC4)nc3C2)cc1.O=C(O)C(F)(F)F,-6.087%
13,COc1cccc(NC(=O)N2CC[C@@H]3CN(C)S(=O)(=O)[C@@H]3CC2)c1,108.6%
14,CC(C)CCn1cc(C(C(=O)O)N2CCC(N3CCSCC3)CC2)cn1 (configuration not stated),123.7%
15,O=C(c1ncncc1Cl)N1CCC2(CCCC2)CC1,-11.62%
16,CC(C)NC(=O)C1CCC2(CCN(c3ncccn3)CC2)CO1 (configuration not stated),-6.885%
17,CCOCCN1CCN(Cc2coc(-c3cccc(F)c3)n2)CC1,74.94%
18,COC(=O)C1CCN(C(=O)c2cccc(NS(C)(=O)=O)c2C)CC1,5.787%
19,CCc1nsc(N2CCOC3(CCCC3)C2)n1,2.616%
20,CC(=O)NCCCSC1CCN(c2ccccc2Cl)C1=O (configuration not stated),1.299%
21,O=S(=O)(NCC1CCOC1)N1CCc2ccccc2C1 (configuration not stated),0.4119%
22,COc1ccc(-c2noc([C@@H](C)NS(=O)(=O)CC(C)C)c2C(=O)O)cc1,-11.95%

row,Compound,Percent Effect
1,CN(CC1CCCCO1)S(=O)(=O)c1cccc(C(=O)N2CCOCC2)c1 (configuration not stated),99.86%
2,CC1CCN(C(=O)NCC(=O)N(C)CC(F)(F)F)C1 (configuration not stated),103.3%
3,NC(=O)c1ccc(S(=O)(=O)NCCc2ccccn2)cc1,-9.373%
4,CCc1nccn1C1CCCN(C(=O)c2cnn(C)c2C2CC2)C1 (configuration not stated),0.8841%
5,CC(C)COCC(NC(=O)c1ccccn1)c1ccco1 (configuration not stated),12.33%
6,Cc1nc2ccccc2nc1NCc1nnc2n1CCC2,-17.33%
7,CN(c1ccc(CNc2ccc(Cl)cn2)cc1)S(C)(=O)=O,3.879%
8,Cc1n[nH]c(C)c1CCNC(=O)C1CCCN(CC(N)=O)C1 (configuration not stated),-16.53%
9,CCS(=O)(=O)CCNC1CCN(c2nc3ccc(Cl)cc3s2)CC1,-46.95%
10,COc1cc(N2CC[C@@H]3O[C@@H](C(=O)NC(C)C)C[C@@H]32)ncn1,103.8%
11,COCCN1CCO[C@H]2CN(C(=O)c3cccs3)C[C@H]21.O=C(O)C(F)(F)F,-7.528%
12,CC(O)CN1CC2(CCC1=O)CCN(C(=O)c1cnn(C)c1)CC2 (configuration not stated),-4.211%
13,CC(C)(O)CN1CCN(C(=O)COC2CCCCC2)CC1,-14.17%
14,CC(=O)N1CCCN(S(=O)(=O)c2cc3ccccc3o2)CC1,-15.12%
15,CCC(=O)c1ccc(OCC(=O)N2CCNCC2C(=O)NC2CC2)cc1 (configuration not stated),-8.081%
16,CCOC(=O)N1CCN(c2nc(N)c3ccccc3n2)CC1.Cl,10.93%
17,Nc1nccc(C2CCN(CC3CC3)C2)n1 (configuration not stated),123.6%
18,Cc1nc(CC(=O)N2CCCC2c2nc(C(C)C)no2)cs1 (configuration not stated),-8.92%
19,O=C1NCc2ccccc2CC12CCCN(Cc1ccsc1)C2 (configuration not stated),112.5%
20,CC(C)(C)c1nnc(CN2CCN(C(=O)N3CCCCC3)CC2)o1,1.432%
21,CCc1noc(CC)c1CC(=O)N1CCN(C(=O)C2CCCC2)CC1,-21.61%
22,CC(C)Oc1ccc(CNC(=O)CC(F)(F)F)cc1F,4.736%

row,Compound,Percent Effect
1,O=C(NCC1CC1)C1=NOC2(CCN(S(=O)(=O)c3cccs3)C2)C1 (configuration not stated),6.398%
2,O=C1N(c2ccccc2)Cc2n[nH]c(=O)n21,-1.221%
3,Cc1cnn(CC2CC2)c1NC(=O)c1cccnc1O,-0.1453%
4,COCCn1nc(C(=O)N(C)Cc2ccc3ccccc3c2)ccc1=O,98.47%
5,O=C(NCC1CCN(Cc2ccsc2)CC1)NC1CC1,4.525%
6,FC(F)(F)Oc1cccc(CNC[C@H]2Cn3ccnc3CO2)c1,-15.74%
7,Cc1cc(C)cc(C(=O)Nc2ccc(CC3CC(=O)NC3=O)cc2)c1 (configuration not stated),-7.063%
8,O=C(O)C(F)(F)F.O=C(O)C(F)(F)F.O=C(O)C(F)(F)F.c1cncc(COCC2CN(Cc3cccnc3)Cc3ccnn3C2)c1 (configuration not stated),11.05%
9,O=C([C@@H]1CCCO1)N1CCOCC2(CCN(Cc3cccnc3)C2)C1 (some centres not stated),95.11%
10,c1ccc(CN2CCC(NCCSc3cnn[nH]3)CC2)cc1,-22.28%
11,c1ccc(C[C@H]2[C@H](N3CCOCC3)CCN2Cc2cccnc2)cc1,-10.76%
12,CC(C1CCN(Cc2cnn(C)c2C2CC2)CC1)N1CCCC1 (configuration not stated),22.88%
13,Cc1cccc(-c2ccc(C(=O)NCC3CCCOC3)c(=O)[nH]2)c1 (configuration not stated),108.2%
14,Cc1ccc(N2CCN(Cc3ccccc3)C3(CCNCC3)C2=O)cn1.O=C(O)C(F)(F)F,-1.603%
15,CCn1cnnc1CNC(=O)NC(C)C(C)C (configuration not stated),-4.455%
16,Nc1cc2c(nn1)CCN(C(=O)c1ccccc1Oc1cccnc1)C2,-10.76%
17,CCn1nccc1CNc1[nH]cnc2nncc1-2,87.91%
18,Cc1nsc(NC(=O)N2CCN(Cc3ccccc3F)C(=O)C2)n1,-10.42%
19,COc1ncc(C2(O)CCN(Cc3ccc(F)c(F)c3)CC2)c(OC)n1.Cl,122.5%
